Assay results reported in the OligoGym collection.

What follows are sequences tested against HIST1H4B (assay: pooled miR-30 sensor sort-seq; sequence = guide strand). Conditions: shRNA.
Also: reference of the scale not given here.

Point of comparison: TCCTTGACGCTTGAGCGCGTAA, sensor-assay potency score (higher = more potent) -1.7. Against it:
- AACACCTTGAGAACGCCACGAG — higher, -0.445
- TTATCCCGCAGCACTTTTCGGT — higher, -0.874
- TAAACCACATCCATGGCAGTGA — higher, 0.196
- TACCCAAACCTTTACCGCCTTT — higher, -0.866
- AATCAAACCGGAAATTCGCTTA — higher, 0.0174
- ATCCATGGCAGTGACAGTCTTG — higher, -0.826
- TCTCCTCATAAATCAAACCGGA — higher, -1.02
- TTGGATGTTATCCCGCAGCACT — higher, -1.27
- TTTGGTGATGCCTTGGATGTTA — higher, 0.361
- TGACAGTCTTGCGCTTGGCGTG — higher, -1.49
- TATCCCGCAGCACTTTTCGGTG — higher, -1.57

The sequences below were run against HIST1H4G in the same assay as above. Conditions: shRNA.

Point of comparison: ATTATCGCTCAGTACCTTGCGA, sensor-assay potency score (higher = more potent) -0.081. Against it:
- TATCGCTCAGTACCTTGCGATG — lower, -1.74
- ACATTTTCCAGGAACACCTTGA — higher, -0.0469
- ACACCTTGAACACCCGGCGGGT — lower, -1.05
- TTATCGCTCAGTACCTTGCGAT — lower, -0.526
- AATATTATCGCTCAGTACCTTG — lower, -1.22
- AACACCTTGAACACCCGGCGGG — lower, -0.571
- TTTGAGCACGTAGACCACGGCC — lower, -0.756
- TACCAGATCACATTTTCCAGGA — lower, -0.129
- AGGAACACCTTGAACACCCGGC — lower, -0.945
- ATATTATCGCTCAGTACCTTGC — lower, -0.774
- TTGAGCACGTAGACCACGGCCA — lower, -0.24

What follows are sequences tested against HIST2H2AB in the same assay as above. Conditions: shRNA.

Point of comparison: TAACTTGTTGAGCTCTTCGTCA, sensor-assay potency score (higher = more potent) -0.534. Against it:
- TTGTGACTCTCCGTTTTCTTGG — lower, -0.765
- ACTTGTTGAGCTCTTCGTCATT — lower, -1.57
- GTAACTTGTTGAGCTCTTCGTC — lower, -0.977
- TTTTCTTGGGCAACAGGACAGC — lower, -1.07
- TTCGTCATTCCTCACGGCTAGT — lower, -0.686
- TGACTCTCCGTTTTCTTGGGCA — higher, 0.0701
- TCTTCGTCATTCCTCACGGCTA — lower, -1.31
- TTGAGCTCTTCGTCATTCCTCA — higher, 0.203
- AACTTGTTGAGCTCTTCGTCAT — higher, -0.274
- TTGGGCAACAGGACAGCCTGGA — higher, 0.319
- TGGATATTGGGCAAGACGCCGC — lower, -1.14
